{
  "source": "PubChem BioAssay (EPA / NIEHS)",
  "note": "Activity calls are given as the source filed them. How the source made its calls: active means hit-call score of the fitted dose curve at least 0.9, where 1 is the maximum; inactive means score below 0.9.",
  "data": [
    {"read-out": "CYP2C8 (gene 1558)", "experiment": "LTEA_HepaRG_CYP2C8: Life Technologies and Expression Analysis (LTEA) Assay for CYP2C8 using HepaRG (AID 2283483)", "details": "mRNA level, 48 h; actives raise or lower the signal", "outline": "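Differentiated HepaRG cells in serum-free induction medium exposed 48 h in duplicate to 8 half-log concentrations from 100 uM in 0.5% DMSO. CYP2C8 mRNA by qRT-PCR normalized to ACTB, GAPDH, POLR2A; bidirectional fit versus DMSO.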", "values": [
      {"smiles": "Cc1cc(C)nc(Nc2ccccc2)n1", "outcome": "inactive"},
      {"smiles": "C=C(C)CN(CC)c1c([N+](=O)[O-])cc(C(F)(F)F)cc1[N+](=O)[O-]", "outcome": "inactive"},
      {"smiles": "Cc1ccc(N=CN(C)C=Nc2ccc(C)cc2C)c(C)c1", "outcome": "inactive"},
      {"smiles": "CN=C=S", "outcome": "inactive"},
      {"smiles": "CC(C)=CC1C(C(=O)OCc2coc(Cc3ccccc3)c2)C1(C)C", "note": "(stereo unspecified)", "outcome": "inactive"},
      {"smiles": "CCCCOCN(C(=O)CCl)c1c(CC)cccc1CC", "outcome": "inactive"},
      {"smiles": "COCC(=O)N(c1c(C)cccc1C)C(C)C(=O)OC", "note": "(stereo unspecified)", "outcome": "inactive"},
      {"smiles": "CSC(=O)c1c(C(F)F)nc(C(F)(F)F)c(C(=O)SC)c1CC(C)C", "AC50": "11.5 µM (active)"},
      {"smiles": "COc1cc(Cl)c(OC)cc1Cl", "outcome": "inactive"},
      {"smiles": "CC(C)N1C(=O)c2ccccc2NS1(=O)=O", "outcome": "inactive"},
      {"smiles": "CCOP(=S)(OCC)Oc1nc(Cl)n(C(C)C)n1", "outcome": "inactive"},
      {"smiles": "Clc1nc(Cl)nc(Nc2ccccc2Cl)n1", "outcome": "inactive"},
      {"smiles": "CC1(C)C(C(=O)OC(C#N)c2cccc(Oc3ccccc3)c2)C1(C)C", "note": "(stereo unspecified)", "outcome": "inactive"},
      {"smiles": "COP(=O)(OC)O/C(C)=C/C(=O)N(C)C", "outcome": "inactive"},
      {"smiles": "COc1ccc(-c2ccccc2)cc1NNC(=O)OC(C)C", "outcome": "inactive"},
      {"smiles": "OC(c1ccc(Cl)cc1)(c1ccc(Cl)cc1)C(Cl)(Cl)Cl", "AC50": "80.6 µM (active)"},
      {"smiles": "CCCC(=NOCC)C1=C(O)CC(CC(C)SCC)CC1=O", "note": "(stereo unspecified)", "outcome": "inactive"},
      {"smiles": "COc1cc(OC)nc(NC(=O)NS(=O)(=O)c2ncccc2OCC(F)(F)F)n1", "outcome": "inactive"},
      {"smiles": "CO/N=C(/C1=NOCCO1)c1ccccc1Oc1ncnc(Oc2ccccc2Cl)c1F", "AC50": "25.8 µM (active)"},
      {"smiles": "CCN(CC)C(=O)C(C)Oc1cccc2ccccc12", "note": "(stereo unspecified)", "outcome": "inactive"},
      {"smiles": "CCCCC(C#N)(Cn1cncn1)c1ccc(Cl)cc1", "note": "(stereo unspecified)", "AC50": "12.1 µM (active)"}
    ]}
  ]
}
